Measurements: PubChem BioAssay AID1159580 (chemical genetic matrix, 2015)
Screen size: about 5,500 compounds; about 2,000 (36%) were called active. Another 18% or so got no clear call; they are omitted. No stated cut-off is given here; in the data, active means normalized growth mostly below about 0.91 (no sharp cut-off); inconclusive means no clear call, values can overlap the other calls; inactive means mostly above about 0.92. Some of the results follow.

Assay: chemical genetic growth profiling, strain panel (AID 1159580);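 further: tested at 20 µM; growth read once vehicle control cultures reached saturation at 30 °C; 1 = growth at the plate median or of vehicle wells; lower values mean less growth of the strain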
Details: S. cerevisiae deletion strains, growth OD
[1] = locus YDL101C, strain DUN1, active compounds read low
[2] = locus YHR030C, strain SLT2, active compounds read low

Measured: normalized growth

CCOC(=O)COc1ccc2c(c1)OC(C)(C)CC2=O
inactive: locus YAL013W, strain DEP1, active compounds read low 0.998 | locus YBR229C, strain ROT2, active compounds read low 0.994 | locus YCL061C, strain MRC1, active compounds read low 0.964 | [1] 0.993 | locus YDL134C, strain PPH21, active compounds read low 1.01 | locus YDR150W, strain NUM1, active compounds read low 0.872 | locus YEL061C, strain CIN8, active compounds read low 1.01 | locus YGR078C, strain PAC10, active compounds read low 1 | locus YGR229C, strain SMI1, active compounds read low 1.01 | [2] 0.947 | locus YHR087W, strain rtc3, active compounds read low 0.976 | locus YJR043C, strain POL32, active compounds read low 0.994 | locus YJR075W, strain HOC1, active compounds read low 0.974 | locus YLR039C, strain RIC1, active compounds read low 1.05 | locus YLR058C, strain SHM2 (second series), active compounds read low 1 | locus YLR085C, strain ARP6, active compounds read low 0.965 | locus YLR262C, strain YPT6, active compounds read low 1.02 | locus YML094W, strain GIM5, active compounds read low 1.02 | locus YMR219W, strain ESC1, active compounds read low 0.988 | locus YMR263W, strain SAP30, active compounds read low 1.01 | locus YMR307W, strain GAS1, active compounds read low 0.986 | locus YNL128W, strain TEP1, active compounds read low 1.01 | locus YNL153C, strain GIM3, active compounds read low 0.966 | locus YNL298W, strain CLA4 (second series), active compounds read low 1.01 | locus YNL322C, strain KRE1, active compounds read low 1 | locus YNR030W, strain Alg12, active compounds read low 1 | locus YPL055C, strain LGE1, active compounds read low 0.849 | locus YPL241C, strain CIN2, active compounds read low 0.953 | locus YPR135W, strain CTF4, active compounds read low 1.03

Cc1oc2c(F)c(F)c(F)c(F)c2c1C(=O)ONC(N)c1ccc(OS(=O)(=O)N(C)C)cc1 (stereo not given)
inactive: locus YAR019C, strain CDC15, active compounds read low 0.958 | locus YBL105C, strain PKC1, active compounds read low 0.963 | locus YBR135W, strain CKS1, active compounds read low 0.971 | locus YBR136W, strain MEC1, active compounds read low 0.958 | locus YBR160W, strain CDC28, active compounds read low 0.976 | locus YDL017W, strain CDC7, active compounds read low 0.973 | locus YDL028C, strain MPS1, active compounds read low 0.959 | [1] 0.985 | locus YDL108W, strain KIN28, active compounds read low 0.978 | locus YDL132W, strain cdc53, active compounds read low 0.982 | locus YDL214C, strain PRR2, active compounds read low 0.969 | locus YDR052C, strain DBF4, active compounds read low 0.971 | locus YDR054C, strain cdc34, active compounds read low 0.976 | locus YDR226W, strain ADK1, active compounds read low 0.969 | locus YDR477W, strain SNF1, active compounds read low 0.946 | locus YER123W, strain YCK3, active compounds read low 0.926 | locus YER133W, strain GLC7, active compounds read low 0.958 | locus YFL009W, strain cdc4, active compounds read low 0.962 | locus YFL029C, strain CAK1, active compounds read low 0.958 | locus YFR003C, strain YPI1, active compounds read low 0.968 | locus YFR019W, strain FAB1, active compounds read low 0.937 | locus YFR028C, strain CDC14, active compounds read low 0.963 | locus YGR040W, strain KSS1, active compounds read low 0.949 | locus YGR052W, strain FMP48, active compounds read low 1.03 | locus YGR092W, strain DBF2, active compounds read low 0.989 | [2] 0.937 | locus YHR079C, strain IRE1, active compounds read low 0.981 | locus YHR082C, strain KSP1, active compounds read low 1.02 | locus YHR205W, strain SCH9, active compounds read low 0.926 | locus YIL147C, strain SLN1, active compounds read low 0.96 | locus YJL095W, strain BCK1, active compounds read low 0.983 | locus YJL128C, strain PBS2, active compounds read low 0.972 | locus YJL157C, strain FAR1, active compounds read low 0.963 | locus YJR016C, strain ILV3, active compounds read low 0.972 | locus YJR066W, strain TOR1 (second series), active compounds read low 0.918 | locus YJR066W, strain TOR1, active compounds read low 0.985 | locus YKL048C, strain ELM1, active compounds read low 0.981 | locus YKL067W, strain YNK1, active compounds read low 0.975 | locus YKL101W, strain HSL1, active compounds read low 0.966 | locus YKL193C, strain SDS22, active compounds read low 0.969 | locus YKL203C, strain TOR2, active compounds read low 0.99 | locus YLR113W, strain HOG1, active compounds read low 0.966 | locus YLR133W, strain CKI1, active compounds read low 0.96 | locus YLR403W, strain SFP1, active compounds read low 0.921 | locus YML070W, strain DAK1, active compounds read low 0.955 | locus YMR001C, strain CDC5, active compounds read low 0.963 | locus YMR205C, strain PFK2 (second series), active compounds read low 0.975 | locus YMR277W, strain FCP1, active compounds read low 0.964 | locus YNL006W, strain LST8, active compounds read low 0.97 | locus YNL020C, strain ARK1, active compounds read low 0.982 | locus YNL161W, strain CBK1, active compounds read low 0.971 | locus YNL183C, strain NPR1, active compounds read low 0.964 | locus YNL207W, strain RIO2, active compounds read low 0.967 | locus YNL222W, strain SSU72, active compounds read low 0.976 | locus YNL307C, strain MCK1 (second series), active compounds read low 0.952 | locus YOL078W, strain AVO1, active compounds read low 0.963 | locus YOL136C, strain PFK27, active compounds read low 0.952 | locus YOR061W, strain CKA2, active compounds read low 0.951 | locus YOR119C, strain RIO1, active compounds read low 0.97 | locus YOR231W, strain MKK1, active compounds read low 0.986 | locus YOR329C, strain SCD5, active compounds read low 0.972 | locus YPL031C, strain PHO85, active compounds read low 0.94 | locus YPL153C, strain RAD53, active compounds read low 0.946 | locus YPL204W, strain HRR25, active compounds read low 0.963 | locus YPL209C, strain IPL1, active compounds read low 0.974 | locus YPL256C, strain CLN2, active compounds read low 0.959 | locus YPR025C, strain CCL1, active compounds read low 0.968 | locus YPR106W, strain ISR1, active compounds read low 0.986 | locus YPR111W, strain DBF20, active compounds read low 0.98 | strain NNK1, active compounds read low 0.993 | strain TSCII, active compounds read low 0.967
